The record followed here is PubChem BioAssay (Tox21).

The nature of assay [1]: qHTS assay to identify small molecule antagonists of the sonic hedgehog signaling (Shh) pathway (AID 1259369; calls by dose curve; note: nearly all actives have a fitted effect of over 45% in size; note: potency is the fitted concentration of half-maximal effect). A digest of the protocol:
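NIH/3T3-derived 3T3Gli1-Luc cells with stably integrated Gli1-Luc reporter were preincubated 4hr at 37 C, then given compounds in DMSO plus Shh conditioned medium and incubated 24hr. Firefly luciferase luminescence read after 30min reagent at room temperature.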

A short description of assay [2]: qHTS assay to identify small molecule agonists of the androgen receptor (AR) signaling pathway in the presence of an antagonist - cell viability counter screen (AID 1259379). Note: nearly all actives have a fitted effect of over 25% in size. Note: potency is the fitted concentration of half-maximal effect. A digest of the protocol:
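MDA-kb2 human breast carcinoma cells (stable MMTV-luciferase, AR/GR responsive) were seeded 3,000 cells/well, pre-incubated 5 hr at 37C without CO2, then given 3.0uM nilutamide and compounds at 15 concentrations for 16 hr. Viability was read by CellTiter-Fluor fluorescence.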
(In general: Quantitative high-throughput screening tests each substance at several concentrations.)

A short description of assay [3]: qHTS assay to identify small molecule agonists of the estrogen receptor beta (ER-beta) signaling pathway - cell viability counter screen (AID 1259380). Note: nearly all actives have a fitted effect of over 30% in size. Note: potency is the fitted concentration of half-maximal effect. A digest of the protocol: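 ER-beta-UAS-bla HEK293T cells in medium with 2% charcoal-stripped FBS were preincubated 6 hr at 37C, dosed with compound in DMSO for 16 hr, then after the bla read, CellTiter-Glo was added for 30 min at room temperature; luminescence recorded.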

A short description of assay [4]: qHTS assay to identify small molecule antagonists of the estrogen receptor beta (ER-beta) signaling pathway - cell viability counter screen (AID 1259382). Note: nearly all actives have a fitted effect of over 55% in size. Note: potency is the fitted concentration of half-maximal effect. A digest of the protocol:
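ER-beta-UAS-bla HEK293T cells (2,000/well, 2% charcoal-stripped FBS) were pre-incubated 6 hr at 37C, then given compound plus 1nM final 17-beta-estradiol for 16 hr. Viability was read in the same wells by CellTiter-Glo luminescence after 30 min at room temperature.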

Assay [5] has as its target Thyrotropin receptor (Homo sapiens) (UniProt P16473). The experiment in a line: qHTS assay to identify small molecule antagonists of the thyroid stimulating hormone receptor (TSHR) signaling pathway (AID 1259385; calls by dose curve; note: nearly all actives have a fitted effect of over 20% in size; note: potency is the fitted concentration of half-maximal effect). A digest of the protocol: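 Antagonist mode: compound-treated TSHR-expressing HEK293 cells were stimulated with 1.5 ng/mL TSH (final) in presence of Ro20-1724 for 30 min at RT. HTRF cAMP detection after 1 h; each compound tested at 15 concentrations, triplicate.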

A short description of assay [6]: qHTS assay to identify small molecule agonists of the estrogen receptor alpha (ER-alpha) signaling pathway in the presence of an antagonist - cell viability counter screen (AID 1259386).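 Note: cells exposed to compounds for 22 h at 37 °C before the viability read; nearly all actives have a fitted effect of over 30% in size.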 Note: potency is the fitted concentration of half-maximal effect. A digest of the protocol:
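VM7Luc4E2 cells (endogenous full-length ER-alpha, 4×ERE-luciferase) were held 5 days in phenol red-free medium with 10% charcoal-stripped FBS, plated, then given 10.0nM ICI-182,780 and compounds at 15 concentrations for 22hr at 37C; viability read by CellTiter-Fluor fluorescence.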

For assay [7], the target named is Progesterone receptor (Homo sapiens) (UniProt P06401). The experiment in a line: qHTS assay to identify small molecule antagonists of the progesterone receptor (PR) signaling pathway (AID 1346795; active = well fitted inhibition curve with a large enough effect in the signal ratio in the repeat runs, not every such curve was filed as active; the % refers to the signal ratio; note: potency is the fitted concentration of half-maximal effect). A digest of the protocol:
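Read-out is fluorescence from the LiveBLAzer B/G FRET substrate, cleaved by a UAS-controlled beta-lactamase in PR-UAS-bla HEK293T cells after 16 hr exposure to compound plus 1 nM promegestone (final), followed by 2 hr at room temperature.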

The nature of assay [8]: qHTS assay to identify small molecule antagonists of the TGF-beta/Smad signaling pathway - cell viability counter screen (AID 1346824). Note: nearly all actives have a fitted effect of over 50% in size. Note: potency is the fitted concentration of half-maximal effect. A digest of the protocol: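 Cytotoxicity counter-screen run in the same wells as the beta-lactamase Smad reporter read: CellTiter-Glo luminescence after 30 min at room temperature. HEK 293T SBE-bla cells had 5 hr compound exposure at 37 C with TGF-beta1 (0.25 ng/mL stock).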

A short description of assay [9]: qHTS assay to identify small molecule agonists of the TGF-beta/Smad signaling pathway - cell viability counter screen (AID 1346829). Note: nearly all actives have a fitted effect of over 45% in size. Note: potency is the fitted concentration of half-maximal effect. A digest of the protocol: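 Same-well cytotoxicity: CellTiter-Glo added after the 2 hr room-temperature beta-lactamase substrate step, luminescence measured 30 min later; cells had 5 hr of compound at 37 C.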
Assay [10] is described as follows: qHTS assay to identify small molecule agonists of the TGF-beta/Smad signaling pathway (AID 1346859; active = well fitted activation curve with a large enough effect in the signal ratio in the repeat runs, not every such curve was filed as active; the % refers to the signal ratio; note: series mostly up to about 77 µM). A digest of the protocol: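 SBE-bla HEK 293T, 4,000 cells/well, plated o/n; cpd in DMSO, 5 hr, 37 C/5% CO2; B/G FRET substrate 2 hr RT; ex 405, em 460/530 nm.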
For assay [11], the target named is Thyrotropin-releasing hormone receptor (Homo sapiens) (UniProt P34981). The experiment in a line: qHTS assay to identify small molecule agonists of the thyrotropin-releasing hormone receptor (TRHR) signaling pathway (AID 1346891; calls by dose curve; note: series mostly up to about 58 µM). A digest of the protocol: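 Intracellular calcium rise, read as fluorescence every second for 3 min, served as the agonist signal in dye-loaded HEK293 cells expressing TRHR; each compound ran at 15 concentrations in triplicate.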
Sequence of Thyrotropin-releasing hormone receptor (Homo sapiens) (P34981 whole entry, looked up): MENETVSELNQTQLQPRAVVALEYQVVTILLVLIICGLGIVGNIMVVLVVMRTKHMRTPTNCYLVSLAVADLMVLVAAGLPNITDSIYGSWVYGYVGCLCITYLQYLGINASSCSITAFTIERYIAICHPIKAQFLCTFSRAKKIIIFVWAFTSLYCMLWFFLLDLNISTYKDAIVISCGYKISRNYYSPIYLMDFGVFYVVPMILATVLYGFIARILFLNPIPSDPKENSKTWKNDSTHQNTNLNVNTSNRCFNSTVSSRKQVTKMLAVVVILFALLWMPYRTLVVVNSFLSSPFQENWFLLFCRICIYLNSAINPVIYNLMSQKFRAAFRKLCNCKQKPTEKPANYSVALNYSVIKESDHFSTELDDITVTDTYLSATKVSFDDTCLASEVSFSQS

Assay [12] has as its target Estrogen receptor (Homo sapiens) (UniProt P03372). Nature of the assay: qHTS assay to identify small molecule agonists of the estrogen receptor alpha (ER-alpha) signaling pathway in the presence of an antagonist (AID 1259383; calls by dose curve; note: nearly all actives have a fitted effect of over 15% in size; note: potency is the fitted concentration of half-maximal effect; for activation: top concentration of the series differs between compounds). A digest of the protocol:
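VM7Luc4E2 cells (endogenous full-length ER-alpha, 4×ERE-luciferase) were precultured 5 days in phenol red-free medium with 10% charcoal-stripped FBS, given 10.0nM ICI-182,780 (final), then treated with compounds at 15 concentrations for 22hr at 37C; luminescence read with ONE-Glo.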

The target of assay [13] is Thyrotropin-releasing hormone receptor (Homo sapiens) (UniProt P34981). Nature of the assay: qHTS assay to identify small molecule antagonists of the thyrotropin-releasing hormone receptor (TRHR) signaling pathway (AID 1346877; active = well fitted inhibition curve with a large enough effect in the repeat runs, not every such curve was filed as active; note: potency is the fitted concentration of half-maximal effect). A digest of the protocol:
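TRHR-expressing HEK293 cells were seeded, cultured 18 h at 37 °C, then loaded with calcium dye for 2 h. Compounds were pre-incubated 5 min at room temperature before 1 nM TRH (final) was added, and kinetic fluorescence was recorded for 3 min.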

The target of assay [14] is Progesterone receptor (Homo sapiens) (UniProt P06401). Nature of the assay: qHTS assay to identify small molecule agonists of the progesterone receptor (PR) signaling pathway (AID 1346784; calls by dose curve; note: nearly all actives have a fitted effect of over 30% in size). A digest of the protocol:
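Beta-lactamase reporter read-out: after 16 hr compound treatment at 37C and a further 2 hr at room temperature with LiveBLAzer B/G FRET substrate, fluorescence was measured in PR-UAS-bla HEK 293T cells grown in 2% charcoal-stripped serum.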

Assay [15] can be described thus: qHTS assay to identify small molecule antagonists of the progesterone receptor (PR) signaling pathway - cell viability counter screen (AID 1346798). Note: nearly all actives have a fitted effect of over 50% in size. Note: potency is the fitted concentration of half-maximal effect. A digest of the protocol: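 HEK293T PR-UAS-bla, 2% charcoal-stripped FBS; 4 hr pre-plate; cpd + R5020, 16 h 37C; LiveBLAzer read first; then CellTiter-Glo 30 min RT, luminescence.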
Assay [16] is described as follows: qHTS assay to identify small molecule agonists of the progesterone receptor (PR) signaling pathway - cell viability counter screen (AID 1346799; calls by dose curve; note: nearly all actives have a fitted effect of over 45% in size). A digest of the protocol: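 Luminescence from CellTiter-Glo, added after the beta-lactamase FRET read in the same wells, gave cytotoxicity in PR-UAS-bla HEK293T cells treated with compounds for 16 hr at 37C.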
In assay [17] the target is Androgen receptor (Homo sapiens) (UniProt P10275). The experiment in a line: qHTS assay to identify small molecule agonists of the androgen receptor (AR) signaling pathway in the presence of an antagonist (AID 1259381; calls by dose curve; note: nearly all actives have a fitted effect of over 15% in size). A digest of the protocol:
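MDA-kb2 human breast carcinoma cells carrying an MMTV-luciferase reporter (AR- and GR-responsive) were treated with compounds at 15 concentrations plus 3.0uM final nilutamide for 16hr at 37C without CO2; luminescence was read after ONE-Glo addition.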

Assay [18] can be described thus: qHTS assay to identify small molecule agonists or antagonists of the thyroid stimulating hormone receptor (TSHR) signaling pathway - wild type cell line counter screen (AID 1259384; calls by dose curve). A digest of the protocol: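 Counter screen in untransfected Hek293: compounds (15-point titration, triplicate) plus phosphodiesterase inhibitor Ro20-1724 added after 18 h plating; 30 min RT. Intracellular cAMP via competitive d2/cryptate immunoassay, 1 h incubation.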

Where “and” joins values, the source holds several entries; their conditions need not be identical. Identical values can stand only once. Unmarked numbers belong to inactive results. Results filed as inconclusive are left out. Calls of active or inactive are those of the source. Unless noted, calls come from the whole dose curve; as a rule, active = well fitted curve in the direction sought with a large enough effect in the repeat runs; inconclusive = weak or mixed curves; inactive = no such curve, though single readings can be large; an effect the other way counts as inactive or inconclusive.

Sequence of Estrogen receptor (Homo sapiens) (P03372 whole entry, looked up): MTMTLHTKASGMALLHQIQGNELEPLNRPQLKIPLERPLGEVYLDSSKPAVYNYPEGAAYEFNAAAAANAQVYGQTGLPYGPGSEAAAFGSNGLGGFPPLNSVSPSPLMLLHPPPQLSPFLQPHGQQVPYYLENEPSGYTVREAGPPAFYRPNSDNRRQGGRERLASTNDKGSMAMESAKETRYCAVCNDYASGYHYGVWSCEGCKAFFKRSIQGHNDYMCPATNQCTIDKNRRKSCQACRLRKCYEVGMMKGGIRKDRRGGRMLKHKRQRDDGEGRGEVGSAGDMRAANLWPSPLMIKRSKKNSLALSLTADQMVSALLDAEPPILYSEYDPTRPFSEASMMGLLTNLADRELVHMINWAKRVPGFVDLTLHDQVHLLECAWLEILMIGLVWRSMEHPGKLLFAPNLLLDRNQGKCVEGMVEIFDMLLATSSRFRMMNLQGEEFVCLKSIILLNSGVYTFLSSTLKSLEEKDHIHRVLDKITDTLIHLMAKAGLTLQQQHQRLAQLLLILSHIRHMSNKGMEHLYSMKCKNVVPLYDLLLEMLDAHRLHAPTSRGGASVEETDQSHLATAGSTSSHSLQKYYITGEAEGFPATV
Sequence of Thyrotropin receptor (Homo sapiens) (P16473 whole entry, looked up): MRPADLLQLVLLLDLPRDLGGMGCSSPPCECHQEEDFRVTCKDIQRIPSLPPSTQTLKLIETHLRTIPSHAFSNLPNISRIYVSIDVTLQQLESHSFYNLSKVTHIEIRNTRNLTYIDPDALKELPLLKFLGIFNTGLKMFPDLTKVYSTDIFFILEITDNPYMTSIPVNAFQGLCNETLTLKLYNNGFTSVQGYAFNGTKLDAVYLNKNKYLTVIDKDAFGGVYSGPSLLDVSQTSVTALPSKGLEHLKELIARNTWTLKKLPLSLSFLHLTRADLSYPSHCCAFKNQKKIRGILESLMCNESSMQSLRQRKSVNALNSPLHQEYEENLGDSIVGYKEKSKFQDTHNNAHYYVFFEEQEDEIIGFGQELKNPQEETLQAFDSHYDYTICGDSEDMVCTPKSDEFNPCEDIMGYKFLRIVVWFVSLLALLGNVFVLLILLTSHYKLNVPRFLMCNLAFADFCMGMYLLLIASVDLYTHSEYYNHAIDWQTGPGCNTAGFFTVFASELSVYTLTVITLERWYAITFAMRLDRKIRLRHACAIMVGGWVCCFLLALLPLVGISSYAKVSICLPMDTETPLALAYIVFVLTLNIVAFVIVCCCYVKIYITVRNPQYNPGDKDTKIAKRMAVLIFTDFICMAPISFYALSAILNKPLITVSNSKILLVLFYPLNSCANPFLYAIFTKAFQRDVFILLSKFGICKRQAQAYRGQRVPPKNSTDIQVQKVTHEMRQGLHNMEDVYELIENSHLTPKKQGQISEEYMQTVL
Sequence of Progesterone receptor (Homo sapiens) (P06401 whole entry, looked up): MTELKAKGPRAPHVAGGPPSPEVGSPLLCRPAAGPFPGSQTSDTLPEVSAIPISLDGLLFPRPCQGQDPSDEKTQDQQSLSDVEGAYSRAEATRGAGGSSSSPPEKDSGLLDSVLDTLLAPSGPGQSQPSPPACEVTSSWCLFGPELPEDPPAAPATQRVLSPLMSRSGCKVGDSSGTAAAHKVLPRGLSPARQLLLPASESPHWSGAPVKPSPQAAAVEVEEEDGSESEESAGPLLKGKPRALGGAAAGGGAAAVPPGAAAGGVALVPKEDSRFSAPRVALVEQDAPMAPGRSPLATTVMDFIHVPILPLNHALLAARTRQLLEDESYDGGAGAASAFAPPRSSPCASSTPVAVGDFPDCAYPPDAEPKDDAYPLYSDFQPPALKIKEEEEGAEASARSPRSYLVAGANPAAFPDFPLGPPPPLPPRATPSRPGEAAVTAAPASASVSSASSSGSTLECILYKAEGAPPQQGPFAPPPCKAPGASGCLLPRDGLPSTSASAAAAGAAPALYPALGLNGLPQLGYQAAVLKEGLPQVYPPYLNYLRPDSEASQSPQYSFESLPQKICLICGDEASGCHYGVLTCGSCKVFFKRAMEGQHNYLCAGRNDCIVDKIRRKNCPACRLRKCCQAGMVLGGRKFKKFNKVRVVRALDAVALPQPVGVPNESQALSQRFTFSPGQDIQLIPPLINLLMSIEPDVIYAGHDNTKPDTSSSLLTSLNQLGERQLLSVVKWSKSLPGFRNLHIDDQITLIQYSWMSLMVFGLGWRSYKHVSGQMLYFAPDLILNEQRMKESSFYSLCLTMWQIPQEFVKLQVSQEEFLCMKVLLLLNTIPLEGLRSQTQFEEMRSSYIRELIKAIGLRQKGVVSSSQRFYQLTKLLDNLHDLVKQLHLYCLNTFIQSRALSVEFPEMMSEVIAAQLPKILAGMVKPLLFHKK
Sequence of Androgen receptor (Homo sapiens) (P10275 whole entry, looked up): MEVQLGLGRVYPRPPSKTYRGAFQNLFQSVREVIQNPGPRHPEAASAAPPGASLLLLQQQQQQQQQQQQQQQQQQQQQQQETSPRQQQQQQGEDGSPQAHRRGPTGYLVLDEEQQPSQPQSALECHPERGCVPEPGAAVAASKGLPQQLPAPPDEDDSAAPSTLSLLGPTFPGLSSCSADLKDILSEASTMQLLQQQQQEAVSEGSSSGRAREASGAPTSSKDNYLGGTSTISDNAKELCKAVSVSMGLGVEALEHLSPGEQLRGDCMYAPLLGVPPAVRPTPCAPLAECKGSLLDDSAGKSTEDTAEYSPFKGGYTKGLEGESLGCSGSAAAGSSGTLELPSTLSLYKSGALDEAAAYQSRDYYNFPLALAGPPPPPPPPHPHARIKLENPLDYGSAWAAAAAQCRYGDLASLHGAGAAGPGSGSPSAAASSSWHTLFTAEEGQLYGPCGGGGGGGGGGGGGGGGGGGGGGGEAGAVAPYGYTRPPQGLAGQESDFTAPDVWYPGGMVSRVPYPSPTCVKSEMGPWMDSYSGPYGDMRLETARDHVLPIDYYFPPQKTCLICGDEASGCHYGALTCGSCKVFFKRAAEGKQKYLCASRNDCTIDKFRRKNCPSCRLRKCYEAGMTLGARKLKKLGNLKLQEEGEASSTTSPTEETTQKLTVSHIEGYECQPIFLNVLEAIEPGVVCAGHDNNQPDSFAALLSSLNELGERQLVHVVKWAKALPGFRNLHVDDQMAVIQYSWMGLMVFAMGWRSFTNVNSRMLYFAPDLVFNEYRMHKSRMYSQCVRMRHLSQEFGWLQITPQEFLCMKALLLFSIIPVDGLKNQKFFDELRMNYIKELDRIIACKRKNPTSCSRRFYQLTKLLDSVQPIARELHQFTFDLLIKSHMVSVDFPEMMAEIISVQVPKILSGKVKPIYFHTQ

For `CC(C)CC(C)(c1ccc(O)cc1)c1ccc(O)cc1`, the Potency in [1] is 27.4 µM (active); in assay [3], 68.7 µM (active) and 61.1 µM (active); in assay [4], 54.6 µM (active) and 68.6 µM (active); in assay [7], 6.11 µM (active). For the same molecule, the Potency entry in assay [2], in assay [5], in assay [6], in assay [8], in assay [9] and in assay [11] was “inactive” each time. Moreover, the result in [10] was inactive.

Take `Oc1ccc(C2(c3ccc(O)cc3)CCCCC2)cc1`: the Potency was 46 µM (active) in assay [1], 57.9 µM (active) in assay [3], 57.9 µM (active) in [4] and 14.5 µM (active) in [12]. For the same molecule, the Potency result in [2], in assay [8], in [9], in assay [13] and in assay [11] was “inactive” each time. Further, the call in assay [10] was inactive.

Take `ClCc1ccc(Cl)cc1Cl`: the Potency entry in [1], in [2], in [3], in assay [4], in assay [12] and in assay [5] was “inactive” throughout. Besides, the Potency result in assay [6], in assay [14], in [7], in assay [15], in [16] and in assay [8] was “inactive” in each case. The Potency entry in assay [9] was “inactive”.

On to `O=c1oc2ccccc2c(O)c1Cc1c(O)c2ccccc2oc1=O`, for which the Potency entry in [1], in assay [2], in assay [17], in assay [6], in [14] and in [8] was “inactive” each time. The Potency result in assay [9] was “inactive”. In addition, the Potency in [3] is 5.31 µM (active). Besides, in assay [10], the call was inactive.

Turning to `CCN(CC)C(=S)[S-].CCN(CC)C(=S)[S-].[Zn+2]`, the Potency in assay [1] is 0.481 µM (active); in assay [2], 60.6 µM (active); in assay [3], 2.71 µM (active); in assay [4], 2.15 µM (active); in [5], 68 µM (active); in [7] it was 1.08 µM (active). In addition, the results for the Potency in assay [15], in assay [8] and in assay [9] were 1.21 µM (active), 12.2 µM (active) and 38.6 µM (active), respectively. The Potency result in [12] was “inactive”. The result in [18] and in assay [10] was inactive.

Take `Clc1ccc(Oc2ccccc2)cc1`: the Potency result in assay [1], in assay [2], in assay [3], in assay [17], in assay [12] and in assay [6] was “inactive” each time. In addition, the Potency entry in assay [14], in assay [7], in assay [15], in assay [16], in assay [8] and in [9] was “inactive” throughout. Further, the Potency entry in assay [13] and in assay [11] was “inactive” each time. Besides, the result in assay [10] was inactive.

In the case of `C[C@H]1CC[C@@H]2[C@@H](C)[C@H]3[C@H](C[C@H]4[C@@H]5CC=C6CC(O[C@@H]7O[C@H](CO)[C@H](O)[C@H](O[C@@H]8O[C@H](CO)[C@@H](O)[C@H](O)[C@H]8O)[C@H]7O[C@H]7O[C@@H](C)[C@H](O)[C@@H](O)[C@H]7O)CC[C@]6(C)[C@H]5CC[C@]34C)N2C1` (some centres not stated), the Potency entry in [1] and in assay [12] was “inactive” each time. The Potency in assay [2] is 22.4 µM (active); in assay [3] it was 15.8 µM (active); in assay [4], 25.1 µM (active); in [5], 10 µM (active); in assay [6] it was 28.2 µM (active); in [15] it was 31.6 µM (active). Further, the values for the Potency in assay [8], in [9] and in assay [13] were 12.7 µM (active), 12.7 µM (active) and 7.82 µM (active), respectively. For the same molecule, in assay [18], the molecule was called inactive.
